In PubChem BioAssay (EPA / NIEHS) one finds outcome and AC50 data, which are given here for four compounds.

Calls of active or inactive are those of the source. The calls were made as follows: active = hit-call score of the fitted dose curve at least 0.9, where 1 is the maximum; inactive = score below 0.9.

Assay [1] in a line: CEETOX_H295R_PROG: CeeTox H295R High-throughput Steroidogenesis Assay for Progesterone (PROG) (AID 2283442). To be noted: actives raise or lower the signal. Put shortly:
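Steps: seed H295R cells and let them adhere overnight; prime 48 h with 10 uM forskolin; dose with compound in DMSO at 0.1% final for 48 h; extract medium steroids with MTBE; measure progesterone by LC-MS/MS. MTT viability was run in the same wells.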

Read-out in assay [2]: Tumor necrosis factor receptor superfamily member 6 (Homo sapiens) (UniProt P25445)
As to the kind of experiment: LTEA_HepaRG_FAS: Life Technologies and Expression Analysis (LTEA) Assay for Fas cell surface death receptor (FAS) using HepaRG (AID 2283447). Particulars: mRNA level, 48 h; actives raise or lower the signal. The gist of the method:
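Differentiated HepaRG cells in serum-free induction medium were exposed 48 h to 8 half-log concentrations up to 100 uM in 0.5% DMSO, in duplicate. FAS mRNA was measured by qRT-PCR normalised to ACTB, GAPDH and POLR2A; bidirectional fit versus DMSO.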

Read-out in assay [3]: Fatty acid synthase (Homo sapiens) (UniProt P49327)
As to the kind of experiment: LTEA_HepaRG_FASN: Life Technologies and Expression Analysis (LTEA) Assay for Fatty Acid Synthase (FASN) using HepaRG (AID 2283448). Particulars: mRNA level, 48 h; actives raise or lower the signal. The gist of the method: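 HepaRG, 48 h exposure, 8-pt half-log series top 100 uM, 0.5% DMSO vehicle, duplicates. Readout: FASN transcript by Fluidigm qRT-PCR; housekeeping-normalized; bidirectional curve fit vs DMSO baseline.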

Read-out in assay [4]: Cyclin D2 (CCND2), CCND2 (gene 894)
As to the kind of experiment: LTEA_HepaRG_CCND2: Life Technologies and Expression Analysis (LTEA) Assay for Cyclin D2 (CCND2) using HepaRG (AID 2283449).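 Also: CCND2 transcript measured by TaqMan qRT-PCR and normalised to three housekeeping genes.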 To be noted: mRNA level, 48 h; actives raise or lower the signal. Put shortly:
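HepaRG, 48 h dosing, 8-pt half-log curve from 100 uM, 0.5% DMSO; duplicate wells. Readout: CCND2 transcript by microfluidic qRT-PCR, housekeeping-normalised; bidirectional fit vs DMSO baseline.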

Read-out in assay [5]: Cyclin Dependent Kinase Inhibitor 1A (CDKN1A), CDKN1A (gene 1026)
As to the kind of experiment: LTEA_HepaRG_CDKN1A: Life Technologies and Expression Analysis (LTEA) Assay for Cyclin Dependent Kinase Inhibitor 1A (CDKN1A) using HepaRG (AID 2283450). To be noted: mRNA level, 48 h; actives raise or lower the signal. The gist of the method: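 Read-out is CDKN1A mRNA by TaqMan qRT-PCR, normalized to three housekeeping genes and fitted in both directions against the DMSO baseline. Human HepaRG cells were treated 48 h with test chemicals up to 100 uM in half-log steps, 0.5% DMSO.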

Read-out in assay [6]: Cyclin D1 (CCND1), CCND1 (gene 595)
As to the kind of experiment: LTEA_HepaRG_CCND1: Life Technologies and Expression Analysis (LTEA) Assay for Cyclin D1 (CCND1) using HepaRG (AID 2283451). Particulars: mRNA level, 48 h; actives raise or lower the signal. The gist of the method:
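HepaRG plated 48 h, medium switched to serum-free induction medium, chemicals added in duplicate (top 100 uM, half-log steps, 0.5% DMSO) for 48 h, cells lysed, RNA measured by TaqMan qRT-PCR.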

Read-out in assay [7]: catalase (CAT), CAT (gene 847)
As to the kind of experiment: LTEA_HepaRG_CAT: Life Technologies and Expression Analysis (LTEA) Assay for catalase (CAT) using HepaRG (AID 2283452). To be noted: mRNA level, 48 h; actives raise or lower the signal. The gist of the method:
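HepaRG cells in serum-free induction medium, 0.5% DMSO vehicle, exposed 48 h in duplicate over 8 half-log concentrations from 100 uM. CAT mRNA measured by qRT-PCR, normalized to ACTB, GAPDH, POLR2A; bidirectional fit versus DMSO.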

Read-out in assay [8]: Cytochrome P450 (CYP1A1), CYP1A1 (gene 1543)
As to the kind of experiment: LTEA_HepaRG_CYP1A1: Life Technologies and Expression Analysis (LTEA) Assay for Cytochrome P450 (CYP1A1) using HepaRG (AID 2283454). To be noted: mRNA level, 48 h; actives raise or lower the signal. Put shortly:
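HepaRG, 48 h post-plating switched to serum-free induction medium; 8-pt conc-response (top 100 uM, half-log, 0.5% DMSO), duplicates, 48 h. Lysis in RLT, TaqMan qRT-PCR for CYP1A1; gain or loss vs DMSO.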

Read-out in assay [9]: growth arrest and DNA damage 45 (GADD45A), GADD45A (gene 1647)
As to the kind of experiment: LTEA_HepaRG_GADD45A: Life Technologies and Expression Analysis (LTEA) Assay for growth arrest and DNA damage 45 (GADD45A) using HepaRG (AID 2283458). Particulars: mRNA level, 48 h; actives raise or lower the signal. Put shortly:
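HepaRG, 48 h exposure, 8 conc. (top 100 uM, half-log steps), 0.5% DMSO vehicle, duplicates. Read-out: qRT-PCR mRNA level, housekeeping-normalized (ACTB/GAPDH/POLR2A). Curves fit bidirectionally vs DMSO baseline.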

Read-out in assay [10]: Forkhead box O3 (FOXO3), FOXO3 (gene 2309)
As to the kind of experiment: LTEA_HepaRG_FOXO3: Life Technologies and Expression Analysis (LTEA) Assay for Forkhead box O3 (FOXO3) using HepaRG (AID 2283459). To be noted: mRNA level, 48 h; actives raise or lower the signal. Put shortly:
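qRT-PCR readout of FOXO3 transcript, normalized to three housekeeping genes (ACTB, GAPDH, POLR2A); gain or loss fitted against 0.5% DMSO vehicle. HepaRG cells, 48 h chemical exposure, 8-point half-log series, top 100 uM.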

Read-out in assay [11]: ABC Transporter (ABCB1), ABCB1 (gene 5243)
As to the kind of experiment: LTEA_HepaRG_ABCB1: Life Technologies and Expression Analysis (LTEA) Assay for ABC Transporter (ABCB1) using HepaRG (AID 2283460). Particulars: mRNA level, 48 h; actives raise or lower the signal. The gist of the method: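 HepaRG, 48 h exposure, 8-pt half-log series from 100 uM, 0.5% DMSO vehicle, duplicates. Readout: ABCB1 transcript by Fluidigm TaqMan qRT-PCR, housekeeping-normalized; bidirectional curve fit vs DMSO baseline.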

Read-out in assay [12]: growth arrest and DNA damage 45 (GADD45B), GADD45B (gene 4616)
As to the kind of experiment: LTEA_HepaRG_GADD45B: Life Technologies and Expression Analysis (LTEA) Assay for growth arrest and DNA damage 45 (GADD45B) using HepaRG (AID 2283461). Particulars: mRNA level, 48 h; actives raise or lower the signal. Put shortly: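 HepaRG, ~100,000 cells/well, 48 h plating; serum-free induction medium; cpd 100 uM top, half-log x8, 0.5% DMSO, duplicate, 48 h; lysis in RLT, RNA isolation, qRT-PCR; norm ACTB/GAPDH/POLR2A; bidirectional fit vs DMSO.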

Read-out in assay [13]: ABC Transporter (ABCC3), ABCC3 (gene 8714)
As to the kind of experiment: LTEA_HepaRG_ABCC3: Life Technologies and Expression Analysis (LTEA) Assay for ABC Transporter (ABCC3) using HepaRG (AID 2283462). Particulars: mRNA level, 48 h; actives raise or lower the signal. The gist of the method: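 Human HepaRG, 48 h dosing, 8-pt half-log series from 100 uM, 0.5% DMSO vehicle, duplicates. ABCC3 mRNA by TaqMan qRT-PCR, housekeeping-normalized; bidirectional curve fit vs DMSO.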

Read-out in assay [14]: ABC Transporter (ABCB11), ABCB11 (gene 8647)
As to the kind of experiment: LTEA_HepaRG_ABCB11: Life Technologies and Expression Analysis (LTEA) Assay for ABC Transporter (ABCB11) using HepaRG (AID 2283463). Particulars: mRNA level, 48 h; actives raise or lower the signal. The gist of the method: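 HepaRG, 48 h exposure, 8-pt half-log CRC top 100 uM, 0.5% DMSO vehicle, duplicates. Readout: TaqMan qRT-PCR of ABCB11 mRNA, housekeeping-normalized (ACTB/GAPDH/POLR2A). Bidirectional fit vs DMSO baseline.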

Read-out in assay [15]: ABC Transporter (ABCC2), ABCC2 (gene 1244)
As to the kind of experiment: LTEA_HepaRG_ABCC2: Life Technologies and Expression Analysis (LTEA) Assay for ABC Transporter (ABCC2) using HepaRG (AID 2283464). Particulars: mRNA level, 48 h; actives raise or lower the signal. The gist of the method: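 HepaRG, 48 h post-plating; serum-free induction medium; cpd 8-pt, 100 uM top, half-log, 0.5% DMSO, duplicate, 48 h. Readout: ABCC2 mRNA by qRT-PCR, norm. ACTB/GAPDH/POLR2A. Bidirectional fit vs DMSO baseline.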

Read-out in assay [16]: Broad substrate specificity ATP-binding cassette transporter ABCG2 (Homo sapiens) (UniProt Q9UNQ0)
As to the kind of experiment: LTEA_HepaRG_ABCG2: Life Technologies and Expression Analysis (LTEA) Assay for ABC Transporter (ABCG2) using HepaRG (AID 2283465). Particulars: mRNA level, 48 h; actives raise or lower the signal. The gist of the method: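 HepaRG, 48 h exposure, 8-pt half-log series from 100 uM, 0.5% DMSO vehicle, duplicates. Readout: ABCG2 transcript by qRT-PCR (Fluidigm array), housekeeping-normalized; bidirectional curve fit relative to DMSO baseline.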

Read-out in assay [17]: flavin-containing dimethylaniline monooxygenases 3 (FMO3), FMO3 (gene 2328)
As to the kind of experiment: LTEA_HepaRG_FMO3: Life Technologies and Expression Analysis (LTEA) Assay for flavin-containing dimethylaniline monooxygenases 3 (FMO3) using HepaRG (AID 2283453). Particulars: mRNA level, 48 h; actives raise or lower the signal. Put shortly:
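Eight-point concentration-response in serum-free HepaRG cultures (top 100 uM, 0.5% DMSO, 48 h). Read-out: FMO3 mRNA level normalized to three endogenous control genes, fitted bidirectionally versus vehicle.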

Read-out in assay [18]: CFLAR gene, CFLAR (gene 8837)
As to the kind of experiment: LTEA_HepaRG_CFLAR: Life Technologies and Expression Analysis (LTEA) Assay for CFLAR gene using HepaRG (AID 2283455). To be noted: mRNA level, 48 h; actives raise or lower the signal. The gist of the method: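 qRT-PCR read-out (Fluidigm/TaqMan) of CFLAR mRNA, normalized to three housekeeping genes, in differentiated human HepaRG cells after 48 h chemical exposure; 8-point half-log series from 100 uM in 0.5% DMSO; bidirectional curve fitting versus DMSO.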

Read-out in assay [19]: Forkhead box O1 (FOXO1), FOXO1 (gene 2308)
As to the kind of experiment: LTEA_HepaRG_FOXO1: Life Technologies and Expression Analysis (LTEA) Assay for Forkhead box O1 (FOXO1) using HepaRG (AID 2283456). To be noted: mRNA level, 48 h; actives raise or lower the signal. The gist of the method:
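HepaRG, 48 h exposure, 8-pt half-log series from 100 uM in 0.5% DMSO, duplicates; Fluidigm qRT-PCR mRNA, housekeeping-normalised; bidirectional fit vs DMSO baseline.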

The nature of assay [20]: CEETOX_H295R_TESTO: CeeTox H295R High-throughput Steroidogenesis Assay for Testosterone (TESTO) (AID 2283457). To be noted: actives raise or lower the signal. Put shortly:
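H295R, passage ≤10, 48 h dosing; media extracted with MTBE → HPLC-MS/MS for testosterone; 7-pt standard curve sets LLOQ/ULOQ; bidirectional fit vs DMSO; MTT viability same wells.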

Broad substrate specificity ATP-binding cassette transporter ABCG2 (Homo sapiens), sequence (Q9UNQ0 whole entry, looked up): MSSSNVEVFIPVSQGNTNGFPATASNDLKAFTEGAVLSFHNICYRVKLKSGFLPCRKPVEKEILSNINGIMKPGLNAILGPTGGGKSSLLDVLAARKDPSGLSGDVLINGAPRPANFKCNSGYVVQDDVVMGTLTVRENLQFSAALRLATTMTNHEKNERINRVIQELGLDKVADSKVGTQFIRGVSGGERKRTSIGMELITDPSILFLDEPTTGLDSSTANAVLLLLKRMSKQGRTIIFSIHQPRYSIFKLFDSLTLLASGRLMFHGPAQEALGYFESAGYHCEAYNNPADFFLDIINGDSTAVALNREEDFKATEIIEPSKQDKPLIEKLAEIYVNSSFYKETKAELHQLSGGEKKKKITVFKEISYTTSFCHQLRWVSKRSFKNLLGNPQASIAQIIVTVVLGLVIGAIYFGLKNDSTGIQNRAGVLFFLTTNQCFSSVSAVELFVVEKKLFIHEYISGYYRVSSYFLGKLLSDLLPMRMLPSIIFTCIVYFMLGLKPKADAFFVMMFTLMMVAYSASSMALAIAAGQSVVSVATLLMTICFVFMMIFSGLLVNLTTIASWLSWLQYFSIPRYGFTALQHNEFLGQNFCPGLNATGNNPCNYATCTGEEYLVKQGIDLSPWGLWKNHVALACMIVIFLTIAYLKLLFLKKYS
Fatty acid synthase (Homo sapiens), sequence (P49327 whole entry, looked up): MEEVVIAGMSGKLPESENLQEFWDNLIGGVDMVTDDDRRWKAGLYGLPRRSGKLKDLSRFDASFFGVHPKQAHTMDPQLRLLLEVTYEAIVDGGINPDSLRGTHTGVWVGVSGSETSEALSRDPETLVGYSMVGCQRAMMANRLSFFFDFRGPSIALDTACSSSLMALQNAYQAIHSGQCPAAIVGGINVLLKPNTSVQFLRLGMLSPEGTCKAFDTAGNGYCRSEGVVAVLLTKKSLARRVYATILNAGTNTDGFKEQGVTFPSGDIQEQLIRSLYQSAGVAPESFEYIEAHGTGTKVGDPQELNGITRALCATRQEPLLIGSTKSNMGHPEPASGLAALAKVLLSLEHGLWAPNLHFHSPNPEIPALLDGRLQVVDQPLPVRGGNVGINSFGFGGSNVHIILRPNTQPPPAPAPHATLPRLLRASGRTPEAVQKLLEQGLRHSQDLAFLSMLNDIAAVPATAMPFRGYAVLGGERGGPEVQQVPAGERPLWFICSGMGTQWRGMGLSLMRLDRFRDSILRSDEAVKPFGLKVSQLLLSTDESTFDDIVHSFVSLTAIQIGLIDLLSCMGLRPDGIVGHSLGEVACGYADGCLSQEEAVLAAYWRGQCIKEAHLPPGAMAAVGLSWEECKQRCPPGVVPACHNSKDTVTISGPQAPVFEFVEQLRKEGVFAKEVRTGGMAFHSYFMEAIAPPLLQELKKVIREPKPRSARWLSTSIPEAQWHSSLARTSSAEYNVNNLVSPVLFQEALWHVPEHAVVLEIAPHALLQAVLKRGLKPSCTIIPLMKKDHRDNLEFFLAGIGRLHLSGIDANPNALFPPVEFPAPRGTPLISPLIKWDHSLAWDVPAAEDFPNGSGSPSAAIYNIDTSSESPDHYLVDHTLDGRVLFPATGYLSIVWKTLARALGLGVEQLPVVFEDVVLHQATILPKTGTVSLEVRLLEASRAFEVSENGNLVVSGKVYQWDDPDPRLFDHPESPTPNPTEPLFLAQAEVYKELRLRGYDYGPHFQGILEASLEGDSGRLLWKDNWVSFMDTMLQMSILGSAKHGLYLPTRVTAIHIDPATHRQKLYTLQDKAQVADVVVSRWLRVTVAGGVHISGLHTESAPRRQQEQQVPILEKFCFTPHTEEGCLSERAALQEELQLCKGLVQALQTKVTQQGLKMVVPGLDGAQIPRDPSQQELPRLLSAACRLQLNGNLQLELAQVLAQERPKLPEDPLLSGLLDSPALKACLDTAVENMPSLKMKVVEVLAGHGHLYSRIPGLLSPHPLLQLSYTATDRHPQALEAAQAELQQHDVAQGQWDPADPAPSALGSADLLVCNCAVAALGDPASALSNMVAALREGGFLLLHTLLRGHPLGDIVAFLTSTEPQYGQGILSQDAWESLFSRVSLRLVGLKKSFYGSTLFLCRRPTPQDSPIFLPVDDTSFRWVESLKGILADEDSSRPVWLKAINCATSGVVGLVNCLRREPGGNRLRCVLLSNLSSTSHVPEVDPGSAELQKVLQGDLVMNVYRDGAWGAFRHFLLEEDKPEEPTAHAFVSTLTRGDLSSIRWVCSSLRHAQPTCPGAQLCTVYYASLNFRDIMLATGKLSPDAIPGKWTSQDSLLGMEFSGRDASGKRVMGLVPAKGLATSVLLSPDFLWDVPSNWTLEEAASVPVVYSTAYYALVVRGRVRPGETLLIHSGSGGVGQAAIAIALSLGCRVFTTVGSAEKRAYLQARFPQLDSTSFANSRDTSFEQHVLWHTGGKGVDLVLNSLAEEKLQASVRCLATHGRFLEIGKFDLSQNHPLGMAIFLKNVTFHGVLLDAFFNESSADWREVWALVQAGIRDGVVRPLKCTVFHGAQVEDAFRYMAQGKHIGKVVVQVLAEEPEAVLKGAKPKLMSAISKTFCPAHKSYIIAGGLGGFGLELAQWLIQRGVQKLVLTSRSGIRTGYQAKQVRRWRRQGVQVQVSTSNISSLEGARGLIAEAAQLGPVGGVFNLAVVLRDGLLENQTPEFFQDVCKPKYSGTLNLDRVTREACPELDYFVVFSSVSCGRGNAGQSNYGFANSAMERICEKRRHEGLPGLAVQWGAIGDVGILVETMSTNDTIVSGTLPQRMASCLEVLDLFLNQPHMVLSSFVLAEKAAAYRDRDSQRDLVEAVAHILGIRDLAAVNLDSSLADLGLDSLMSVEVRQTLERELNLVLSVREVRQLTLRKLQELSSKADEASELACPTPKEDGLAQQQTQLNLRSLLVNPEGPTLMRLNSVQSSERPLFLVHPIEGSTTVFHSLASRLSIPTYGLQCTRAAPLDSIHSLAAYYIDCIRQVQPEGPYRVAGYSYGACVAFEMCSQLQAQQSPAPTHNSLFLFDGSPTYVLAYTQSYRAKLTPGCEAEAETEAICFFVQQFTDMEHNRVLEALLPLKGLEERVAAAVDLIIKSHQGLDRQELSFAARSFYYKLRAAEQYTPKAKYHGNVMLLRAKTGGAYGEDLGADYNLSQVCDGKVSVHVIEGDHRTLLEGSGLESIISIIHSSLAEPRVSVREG

As a reminder, the AC50 is the concentration giving half of the maximal activity seen. For the compound `Cc1c(COC(=O)[C@@H]2[C@H](/C=C(\Cl)C(F)(F)F)C2(C)C)cccc1-c1ccccc1`, the compound was called inactive in [1], in assay [2], in assay [3], in [4], in assay [5] and in [6]. Also, the call in [7], in [9], in assay [10], in assay [12], in assay [13] and in assay [14] was inactive. Also, the outcome in assay [15] was inactive. The AC50 in [8] is 33.6 µM (active); in [11], 28.3 µM (active); in assay [16], 50 µM (active).

Take `COP(=S)(OC)SCn1nnc2ccccc2c1=O`: the outcome in assay [1], in assay [2], in [3], in assay [4], in assay [5] and in [6] was inactive. Moreover, the call in [7], in assay [17], in assay [18], in assay [19], in assay [20] and in assay [9] was inactive. Moreover, the compound was classed as inactive in assay [10], in [11], in assay [12], in assay [13], in assay [14] and in [15]. In addition, the AC50 in [8] is 50 µM (active); in assay [16], 15.5 µM (active).

Turning to `CC1(C)CON(Cc2ccccc2Cl)C1=O`, the compound was called inactive in assay [1], in assay [2], in assay [3], in assay [4], in assay [5] and in assay [6]. For the same compound, the outcome in assay [7], in assay [19], in assay [9], in [10], in assay [13] and in assay [14] was inactive. For the same compound, the result in assay [16] was inactive. The values for the AC50 in assay [8], in assay [11] and in assay [15] were 50 µM (active), 9.19 µM (active) and 18.4 µM (active), respectively.

Consider `Clc1nc(Cl)nc(Nc2ccccc2Cl)n1`, for which the call in [1], in assay [2], in assay [3], in [4], in assay [5] and in assay [6] was inactive. In addition, the call in assay [7], in [17], in assay [9], in assay [10], in assay [13] and in [14] was inactive. In addition, the result in [15] and in assay [16] was inactive. The AC50 in assay [8] is 25.5 µM (active).
